Results on 16 molecules are retold here after PubChem BioAssay.

For test [1], the system named is XIP peptide (Xip251-270) binding. The test can be described thus: small-molecule binders of XIP peptide, primary screen, biochemical, small-molecule microarray, fluorescence 635/667 nm, 0.1 µg/mL protein (AID 1182). The conditions noted are these: fluorescent protein binding, 635 nm, higher = more signal, called active from +8 up or from −8 down.
The next test has as its system XIP peptide (Xip251-270). The experiment in a line: small-molecule binders of XIP peptide, primary screen, biochemical, small-molecule microarray, fluorescence 635/667 nm, 0.5 µg/mL protein (AID 1183). The conditions noted are these: small-molecule microarray binding, fluorescence 635 nm; higher = more signal.
Test [2] can be described thus: Plasmodium falciparum growth inhibition, primary screen, strain 3D7, DAPI fluorescence, 100 nL (AID 1184).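 Note: parasites grown inside human red blood cells in medium with human serum.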 The conditions noted are these: P. falciparum 3D7 growth, 3 d, higher = more signal.
The target of test [3] is Homeobox protein Hox-A13 (Mus musculus) (UniProt Q62424). The test can be described thus: inhibitors of HoxA13-DNA binding, primary screen, biochemical, fluorescence polarization, labeled oligonucleotide (AID 1185). The conditions noted are these: 15 min, higher = more signal, called active from +8 up or from −8 down. In general terms: Fluorescence polarisation rises when a labelled molecule tumbles more slowly, as on binding a larger partner.
Homeobox protein Hox-A13 (Mus musculus), sequence (Q62424 whole entry, looked up): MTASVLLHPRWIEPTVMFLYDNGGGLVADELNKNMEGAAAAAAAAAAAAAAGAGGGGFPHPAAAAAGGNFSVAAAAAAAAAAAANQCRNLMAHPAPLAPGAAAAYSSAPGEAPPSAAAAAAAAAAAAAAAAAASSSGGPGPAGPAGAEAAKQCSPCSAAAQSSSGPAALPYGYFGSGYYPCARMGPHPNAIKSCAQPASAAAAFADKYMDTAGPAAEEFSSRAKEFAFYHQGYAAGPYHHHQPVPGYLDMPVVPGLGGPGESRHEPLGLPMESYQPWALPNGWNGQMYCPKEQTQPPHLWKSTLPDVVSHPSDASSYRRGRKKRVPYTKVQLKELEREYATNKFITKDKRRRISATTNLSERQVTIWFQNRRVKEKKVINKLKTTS

Test [4] in a line: inhibitors of hydroxyurea-induced Chk1 phosphorylation, primary screen, imaging, HeLa, phospho-Chk1 antibody, percent positive cells (AID 1186). The following applies: hydroxyurea-induced phospho-Chk1 immunofluorescence imaging, higher = more signal.
Test [5] is described as follows: inhibitors of hydroxyurea-induced Chk1 phosphorylation, primary screen, imaging, HeLa, phospho-Chk1 nuclear intensity (AID 1187). The conditions noted are these: hydroxyurea-induced phospho-Chk1 immunofluorescence imaging, higher = more signal.

Molecules are shown by their SMILES. Calls of active or inactive are those of the source. Unless noted, the rule behind the calls is not given here.

As for `C=CCOC(=O)[C@@H]1[C@H]2C(=O)O[C@H](c3ccccc3)[C@H](c3ccccc3)N2[C@H](c2ccc(OCCOC(=O)[C@@H]3C[C@@H]4C(=O)N[C@@H](CCCCN(C)C)C(=O)N4[C@@H]3c3ccc(O)cc3)cc2)[C@@]12C(=O)Nc1ccc(I)cc12`, the values for the composite z-score (in test [1]; with XIP peptide (Xip251-270)) were 1.45 (inactive) and 0.783, respectively. Also, the z-score in test [2] was -0.369; in test [3], 5.96 (inactive); in test [4], -0.0333 (inactive); in test [5], 0.121 (inactive).
For the molecule `COCCOC(=O)N1C(=O)[C@@]2(c3cc(C#CC4=CCCCC4)ccc31)[C@H](C(N)=O)[C@H]1C(=O)O[C@H](c3ccccc3)[C@H](c3ccccc3)N1[C@@H]2c1ccc(OCCO)cc1`, the composite z-score was 0.134 (inactive) in test [1] and 0.729 in the test with XIP peptide (Xip251-270). Besides, the z-score in test [2] was -2; in test [3] it was 2.15 (inactive); in test [4], -0.116 (inactive); in test [5], -0.321 (inactive).
Regarding `COc1cc(CO)cc(I)c1O[C@H]1C=C(C(=O)NCCO)C[C@@H](N(CCN2CCOCC2)C(=O)C2CCOC2)[C@@H]1O` (stereo partly specified), the composite z-score in test [1] was 0.384 (inactive); in the test on XIP peptide (Xip251-270), 0.551. For the same molecule, the z-score in test [2] is 0.199; in test [3], -7.57 (inactive); in test [4], -0.182 (inactive); in test [5], 0.246 (inactive).
As for `COc1ccc([Si](C)(C)[C@H]2[C@H](CCn3cc([C@H](O)c4ccccc4)nn3)O[C@@]3(C(=O)N(Cc4cccc(N5CCOC5=O)c4)c4ccccc43)[C@@H]2C)cc1`, the composite z-score in test [1] is -0.44 (inactive); with XIP peptide (Xip251-270), 0.548. In addition, the z-score is -1.54 in test [2], -3.83 (inactive) in test [3], -0.056 (inactive) in test [4] and 0.324 (inactive) in test [5].
`COCCOC(=O)N1C(=O)[C@@]2(c3cc(C#Cc4ccc(OC)cc4)ccc31)[C@H](c1ccc(O)cc1)N1[C@H](c3ccccc3)[C@H](c3ccccc3)OC(=O)[C@H]1[C@@H]2C(=O)NC[C@H](O)c1ccccc1`: the composite z-score in test [1] was 0.27 (inactive); in the test on XIP peptide (Xip251-270), 0.77. The z-score in test [2] is -1.66; in test [3] it was -0.934 (inactive); in test [4], -0.192 (inactive); in test [5], 0.249 (inactive).
As for `COCCCN1C(=O)[C@@]2(c3ccc([N+](=O)[O-])cc3)CC(=O)N(C3CCCCC3)[C@@H]2c2ccc(CO)cc21`, the composite z-score in test [1] is 0.0996 (inactive); in the test with XIP peptide (Xip251-270), 0.154. Further, the z-score is -0.599 in test [2], -0.329 (inactive) in test [3], 0.0889 (inactive) in test [4] and 0.133 (inactive) in test [5].
With `C=C/C=C/[C@H]1C(=C)CN([C@@H](Cc2ccccc2)C(=O)OC)[C@@H]1[C@H](O)Cc1ccccc1`, the composite z-score in test [1] is -0.245 (inactive); in the test on XIP peptide (Xip251-270), 0.497. Besides, the z-score in test [2] is -1.2; in test [3], -1.43 (inactive); in test [4] it was -0.0246 (inactive); in test [5] it was -0.368 (inactive).
`CCCCCN1CC=CC23O[C@@H]4/C=C\CCCOC(=O)C4[C@H]2C(=O)N(CCCO)[C@@H]3C1=O` (stereo partly specified): the composite z-score in test [1] is 1.75 (inactive); in the test with XIP peptide (Xip251-270) it was 0.772. Besides, the z-score was -0.332 in test [2], -5.09 (inactive) in test [3], -0.297 (inactive) in test [4] and -0.426 (inactive) in test [5].
With `CCOC(=O)C=Cc1cc([N+](=O)[O-])ccc1O`, the composite z-score in test [1] was -0.0238 (inactive); in the test on XIP peptide (Xip251-270), -0.466. The z-score in test [2] was -1.14; in test [3], 0.98 (inactive); in test [4], -0.818 (inactive); in test [5] it was -1.46 (inactive).
For the molecule `O=C1C2C=CC(C(O)c3c(F)cccc3Cl)N(Nc3ccccc3)C2C(=O)N1c1ccccc1` (stereo unspecified), the composite z-score was 0.469 (inactive) in test [1] and 0.702 in the test on XIP peptide (Xip251-270). Further, the z-score in test [2] is -0.342; in test [3], -3.25 (inactive); in test [4], 0.653 (inactive); in test [5], 0.683 (inactive).
With `CCOC1=C2C(CN(S(=O)(=O)c3ccc(C)cc3)C2c2ccc(C)cc2)C2C(=O)N(c3ccccc3)C(=O)C2C1` (stereo unspecified), the composite z-score in test [1] is -0.0729 (inactive); with XIP peptide (Xip251-270) it was 0.457. The z-score was 0.694 in test [2], -1.82 (inactive) in test [3], 0.218 (inactive) in test [4] and 0.402 (inactive) in test [5].
For `COCCOC(=O)N1C(=O)[C@@]2(c3cc(C#CCNC(N)=O)ccc31)[C@H](C(=O)NC[C@H](O)c1ccccc1)[C@H]1C(=O)O[C@H](c3ccccc3)[C@H](c3ccccc3)N1[C@@H]2c1ccccc1OCCO`, the composite z-score in test [1] was 0.0808 (inactive); in the test on XIP peptide (Xip251-270), 0.689. Moreover, the z-score in test [2] is -0.411; in test [3] it was -1.65 (inactive); in test [4] it was 0.0441 (inactive); in test [5], 0.0861 (inactive).
Consider `C=CCC(OC(C)=O)[C@@H]1[C@@H](N(Cc2ccc(-c3cccc(C(F)(F)F)c3)o2)C(=O)c2ccc(-c3ccccc3)cc2)c2cc(OCCCO)ccc2N1C(=O)c1ccc(-c2ccccc2)cc1` (stereo partly specified), for which the composite z-score is -0.462 (inactive) in test [1] and -1.09 with XIP peptide (Xip251-270). Further, the z-score in test [2] was -0.29; in test [3], -0.737 (inactive); in test [4], 0.216 (inactive); in test [5], 0.187 (inactive).
Consider `C=CCC(OC(C)=O)[C@@H]1[C@@H](N(Cc2cccc3ccccc23)C(=O)c2ccc(-c3ccccc3)cc2)c2cc(OCCCO)ccc2N1C(=O)Cc1ccc(OC)cc1` (stereo partly specified), for which the composite z-score in test [1] was -0.162 (inactive); in the test with XIP peptide (Xip251-270), 0.637. Moreover, the z-score in test [2] was -1.17; in test [3] it was -1.15 (inactive); in test [4], -0.302 (inactive); in test [5], -0.0837 (inactive).
Turning to `COc1ccc(C(=O)Nc2ccc(CN3C(=O)[C@@]4(O[C@@H](CC(=O)N5CCC[C@H]5CO)[C@H]([Si](C)(C)c5ccc(OC)cc5)[C@H]4C)c4ccccc43)cc2)cc1`, the composite z-score is 0.135 (inactive) in test [1] and 0.703 in the test with XIP peptide (Xip251-270). The z-score in test [2] is -0.183; in test [3] it was -3.33 (inactive); in test [4], -0.0567 (inactive); in test [5] it was 0.829 (inactive).
In the case of `CC1CC/C=C\[C@H]2OC34C=CCN(c5ccc(Cl)cc5)C(=O)[C@H]3N(CCO)C(=O)[C@]4(C)C2C(=O)O1` (stereo partly specified), the composite z-score is 1.21 (inactive) in test [1] and 0.18 in the test with XIP peptide (Xip251-270). The z-score is -0.515 in test [2], -4.66 (inactive) in test [3], -0.0711 (inactive) in test [4] and -0.271 (inactive) in test [5].
